Experimental data: publication PMC5540273 (PLoS ONE, 2017)

Assays:
Settings in all cases: concentration: 1 μM, replicates: in singlicate; n = 1
PKN1 = system: PKN1
PKN2 = system: PKN2
PLK1 = system: PLK1
PLK2 = system: PLK2
PLK3 = system: PLK3
PLK4 = system: PLK4
PRKCD = system: PRKCD
PRKCE = system: PRKCE
PRKCH = system: PRKCH
PRKCI = system: PRKCI
PRKCQ = system: PRKCQ
PRKD1 = system: PRKD1
PRKD2 = system: PRKD2
PRKD3 = system: PRKD3
PRKG1 = system: PRKG1
PRKG2 = system: PRKG2
PRKR = system: T1, PRKR
T1 construct: gene EIF2AK2

PRKX = system: PRKX
PRP4 = system: PRP4
PYK2 = system: T2, PYK2
T2 construct: gene PTK2B
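Note: KINOMEscan kinase panel screen.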

| SMILES | %Inh (PKN1) | %Inh (PKN2) | %Inh (PLK1) | %Inh (PLK2) | %Inh (PLK3) | %Inh (PLK4) | %Inh (PRKCD) | %Inh (PRKCE) | %Inh (PRKCH) | %Inh (PRKCI) | %Inh (PRKCQ) | %Inh (PRKD1) | %Inh (PRKD2) | %Inh (PRKD3) | %Inh (PRKG1) | %Inh (PRKG2) | %Inh (PRKR) | %Inh (PRKX) | %Inh (PRP4) | %Inh (PYK2) |
| --- | --- | --- | --- | --- | --- | --- | --- | --- | --- | --- | --- | --- | --- | --- | --- | --- | --- | --- | --- | --- |
| Cl.NC(=O)c1cccc(Nc2nccc(Nc3ccc(Oc4cccc(Cl)c4)c(Cl)c3)n2)c1 [GW659008] | 0% | 0% | 5% | 0% | 0% | 0% | 27% | 27% | 10% | 10% | 0% | 0% | 6% | 0% | 0% | 3% | 0% | 15% | 18% | 15% |
| Cc1ccc(C(=O)Nc2ccc(Nc3ccnc4cc(-c5ccccn5)ccc34)cc2O)cc1.Cl [GW440146] | 0% | 0% | 0% | 0% | 0% | 10% | 0% | 0% | 24% | 5% | 6% | 17% | 0% | 18% | 0% | 0% | 0% | 9% | 12% | 1% |
| COc1cc2ncn(-c3cc(OCC4CCCO4)c(C(N)=O)s3)c2cc1OC (stereo not shown) [GSK204607] | 0% | 0% | 98.9% | 99.4% | 98.3% | 0% | 0% | 2% | 0% | 100% | 0% | 0% | 0% | 0% | 0% | 0% | 13% | 10% | 4% | 0% |
| COc1ccc(C2=C(Nc3cccc(C(=O)O)c3)C(=O)NC2=O)cc1 [SB-390765] | 18% | 7% | 21% | 48% | 21% | 2% | 5% | 25% | 4% | 47% | 12% | 0% | 0% | 0% | 0% | 0% | 11% | 0% | 0% | 17% |
| Cc1cccc(-c2nc(Nc3cccc(C(N)=O)c3)c3ccccc3n2)n1 [GW876019] | 0% | 0% | 0% | 0% | 4% | 0% | 7% | 0% | 0% | 24% | 0% | 64% | 66% | 87% | 0% | 0% | 6% | 0% | 11% | 6% |
| COc1cc2nccc(Nc3ccc(NC(=O)c4ccc(C)cc4)c(O)c3)c2cc1OC.Cl [GW440132] | 0% | 0% | 0% | 0% | 0% | 13% | 24% | 0% | 17% | 12% | 16% | 0% | 0% | 0% | 0% | 0% | 0% | 18% | 2% | 12% |
| Cn1ccc2ncnc(Oc3cccc(C(=O)Nc4ccccc4)c3)c21 | 0% | 0% | 0% | 0% | 0% | 2% | 2% | 0% | 0% | 0% | 0% | 0% | 9% | 0% | 3% | 0% | 0% | 0% | 5% | 0% |
| Cc1c(O)cccc1Nc1ccnc2ccc(C(F)(F)F)cc12.Cl [GW466413] | 0% | 0% | 0% | 0% | 0% | 0% | 0% | 0% | 28% | 0% | 0% | 0% | 0% | 0% | 5% | 0% | 0% | 0% | 4% | 0% |
| O=S(=O)(c1ccc(-c2ccnc3[nH]ccc23)cc1)N1CCCC1 [GSK846226] | 40% | 0% | 0% | 4% | 0% | 0% | 0% | 2% | 0% | 20% | 0% | 0% | 3% | 0% | 36% | 14% | 21% | 28% | 8% | 0% |
| COC(=O)c1c(-c2ccccc2)c2cc(C(=O)O)ccc2c(=O)n1Cc1ccccc1 | 0% | 0% | 0% | 12% | 0% | 11% | 0% | 0% | 4% | 0% | 22% | 14% | 0% | 3% | 8% | 0% | 3% | 0% | 9% | 0% |
| O=C(Nc1n[nH]c2nc(-c3nccs3)c(Br)cc12)C1CCCC1 [SB-742609] | 0% | 0% | 0% | 0% | 0% | 0% | 5% | 0% | 2% | 12% | 4% | 0% | 0% | 0% | 2% | 0% | 5% | 0% | 13% | 9% |
